Measurements from PubChem BioAssay.
Calls of active or inactive are those of the source.

Columns and labels:
[1] = system: Plasmodium falciparum Sir2 (PF13_0152, Sir2A); assay: pfSir2 binders on small-molecule microarrays, primary screen, biochemical, small-molecule microarray, 635 nm fluorescence (AID 1098); conditions: small-molecule microarray binding, fluorescence 635 nm; higher = more signal;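 also: score merges spot fluorescence intensity with its signal-to-noise ratio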
[2] = small-molecule microarray binders of probe aDKK1, primary screen, biochemical, biotinylated probe, 635/667 nm fluorescence (AID 1099); conditions: higher = more signal;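 also: score merges 667nm spot fluorescence with signal to noise across triplicate slides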
[3] = small-molecule microarray binders of probe aCHRDL2, primary screen, biochemical, biotinylated probe, 635/667 nm fluorescence (AID 1100); conditions: higher = more signal
[4] = splicing luciferase reporter signal modulators, primary screen, spliceosome inhibition project, cell-based, HEK293, splice +/- reporter (AID 1101); conditions: luminescence, 24 h, higher = more signal, called active from +8 up or from −8 down;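 also: HEK293 cells carrying a splicing-competent luciferase reporter gene; test concentration not given here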
[5] = target: Fibroblast growth factor 10 (Homo sapiens) (UniProt O15520); assay: FGF10 binders on small-molecule microarrays, primary screen, biochemical, small-molecule microarray, 635 nm fluorescence (AID 1102); conditions: FGF10 binding, fluorescence 635 nm, higher = more signal
[6] = system: glycogen synthase kinase-3 (GSK3A per assay name; protocol says GSK3B); assay: GSK3 binders on small-molecule microarrays, primary screen, biochemical, small-molecule microarray, 635 nm fluorescence, GSK3A (AID 1103); conditions: small-molecule microarray binding, fluorescence 635 nm; higher = more signal; also: the record names both GSK3A and GSK3B
[7] = target: Epidermal growth factor receptor (Homo sapiens) (UniProt P00533); assay: EGFR binders on small-molecule microarrays, primary screen, biochemical, small-molecule microarray, 635 nm fluorescence (AID 1104); conditions: EGFR binding, higher = more signal;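 also: score merges 667 nm emission intensity with spot signal to noise over triplicate slides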
[8] = target: Follistatin-related protein 3 (Homo sapiens) (UniProt O95633); assay: FSTL3 binders on small-molecule microarrays, primary screen, biochemical, small-molecule microarray, 635 nm fluorescence (AID 1105); conditions: FSTL3 binding, higher = more signal;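 also: score merges emission near 667 nm and signal to noise per printed spot across three slides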
[9] = target: Dickkopf-related protein 1 (Homo sapiens) (UniProt O94907); assay: DKK1 binders on small-molecule microarrays, primary screen, biochemical, small-molecule microarray, 635 nm fluorescence scan (AID 1106); conditions: DKK1 binding, higher = more signal;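 also: score merges emission near 667 nm with signal to noise over three replicate slides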
[10] = system: Inhibin beta A chain (activin A); assay: INHBA (activin A) binders on microarrays, primary screen, biochemical, small-molecule microarray, 635 nm fluorescence scan (AID 1107); conditions: small-molecule microarray binding, higher = more signal;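 also: mouse activin A protein probed at 4.33 µg/mL on printed slides; score merges bound-protein fluorescence near 667 nm with spot signal-to-noise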
[11] = system: Human papillomavirus type 1a protein E7 (residues 44-93); assay: HPV1a E7 fragment binders on microarrays, primary screen, biochemical, small-molecule microarray, residues 44-93, 635 nm fluorescence (AID 1108); conditions: small-molecule microarray binding, fluorescence 635 nm; higher = more signal;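 also: E7 fragment applied at 1 µg/mL in TBST for 1 h at 4 C; score combines spot fluorescence with its signal to noise ratio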
[12] = modulators of HCV replicon luciferase signal, primary screen, HCV replication inhibitor project, Huh7 cells, luciferase reporter (AID 1109); conditions: 48 h, higher = more signal;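 also: huh7 hepatoma cells harbouring a luciferase neomycin HCV replicon reporter; luciferase luminescence as measure of HCV replicon replication; test concentration not given here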
[13] = target: Left-right determination factor 2 (Homo sapiens) (UniProt O00292); assay: LEFTY2 binders on small-molecule microarrays, primary screen, biochemical, small-molecule microarray, 635 nm fluorescence scan (AID 1110); conditions: LEFTY2 binding, higher = more signal
[14] = target: Calmodulin-1 (Homo sapiens) (UniProt P0DP23); assay: CALM1 binders on microarrays, EGTA buffer, profiling panel, biochemical, small-molecule microarray, Cy5-labelled CALM1 (AID 1111); conditions: Cy5-CALM1 binding fluorescence, higher = more signal;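 also: labelled calmodulin applied in Tris saline Tween buffer holding calcium plus EGTA and DTT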
[15] = target: Calmodulin-1 (Homo sapiens) (UniProt P0DP23); assay: calcium-bound CALM1 binders on microarrays, profiling panel, artefact control for SMM control-protein annotation, biochemical, small-molecule microarray, Cy5-labelled CALM1, plus calcium (AID 1112); conditions: Cy5-CALM1 binding fluorescence, higher = more signal;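 also: score merges spot fluorescence with signal to noise from triplicate slides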
[16] = small-molecule microarray binders of probe aWnt5a, primary screen, biochemical, biotinylated probe, 635/667 nm fluorescence (AID 1113); conditions: higher = more signal;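 also: score merges 667 nm fluorescence intensity with signal-to-noise per printed feature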
[17] = small-molecule microarray binders of probe aShh, primary screen, biochemical, biotinylated probe, 635/667 nm fluorescence (AID 1114); conditions: higher = more signal;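 also: probe is biotin-labelled aShh protein from a stem cell growth factor screen; measures binding of labelled protein to compounds printed on the slide; score merges feature fluorescence at 667 nm with signal-to-noise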
[18] = small-molecule microarray binders of probe aNog, primary screen, biochemical, biotinylated probe, 635/667 nm fluorescence (AID 1115); conditions: higher = more signal;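 also: probe is biotinylated aNog protein used at 0.15 µg/mL for 1 h at 4 C; z-score combines 667 nm fluorescence of each spot with its signal to noise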
[19] = target: Torsin-1A-interacting protein 1 (Homo sapiens) (UniProt Q5JTV8); assay: LAP1 binders from COS7 cell lysate, primary screen, small-molecule microarray, 635/667 nm fluorescence (AID 1116); conditions: COS7-hLAP1 lysate binding, 635 nm fluorescence, higher = more signal
[20] = target: Alpha-bungarotoxin (Bungarus multicinctus) (UniProt P60615); assay: alpha-bungarotoxin binders on microarray, profiling panel, artefact control for SMM control protein annotation, biochemical, small-molecule microarray, Alexa647 label, 635/667 nm fluorescence (AID 1117); conditions: alpha-BTX-A647 binding fluorescence, higher = more signal
Alpha-bungarotoxin (Bungarus multicinctus), sequence (P60615 whole entry, looked up): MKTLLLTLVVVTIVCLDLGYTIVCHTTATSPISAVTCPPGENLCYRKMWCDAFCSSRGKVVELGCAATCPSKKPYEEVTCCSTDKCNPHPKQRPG

Fibroblast growth factor 10 (Homo sapiens), sequence (O15520 whole entry, looked up): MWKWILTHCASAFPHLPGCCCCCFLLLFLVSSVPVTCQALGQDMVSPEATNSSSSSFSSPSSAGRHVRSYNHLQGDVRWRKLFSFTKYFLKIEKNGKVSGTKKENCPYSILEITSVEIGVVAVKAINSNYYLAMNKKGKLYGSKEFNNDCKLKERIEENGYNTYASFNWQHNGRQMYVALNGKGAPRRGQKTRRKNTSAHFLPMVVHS
Follistatin-related protein 3 (Homo sapiens), sequence (O95633 whole entry, looked up): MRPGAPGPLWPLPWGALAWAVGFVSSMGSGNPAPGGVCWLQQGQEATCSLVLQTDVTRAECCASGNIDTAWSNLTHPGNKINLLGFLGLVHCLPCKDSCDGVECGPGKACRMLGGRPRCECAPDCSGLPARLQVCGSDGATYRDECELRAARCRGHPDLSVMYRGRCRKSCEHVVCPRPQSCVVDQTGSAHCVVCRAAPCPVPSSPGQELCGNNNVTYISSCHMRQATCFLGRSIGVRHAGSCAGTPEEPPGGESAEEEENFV
Torsin-1A-interacting protein 1 (Homo sapiens), sequence (Q5JTV8 whole entry, looked up): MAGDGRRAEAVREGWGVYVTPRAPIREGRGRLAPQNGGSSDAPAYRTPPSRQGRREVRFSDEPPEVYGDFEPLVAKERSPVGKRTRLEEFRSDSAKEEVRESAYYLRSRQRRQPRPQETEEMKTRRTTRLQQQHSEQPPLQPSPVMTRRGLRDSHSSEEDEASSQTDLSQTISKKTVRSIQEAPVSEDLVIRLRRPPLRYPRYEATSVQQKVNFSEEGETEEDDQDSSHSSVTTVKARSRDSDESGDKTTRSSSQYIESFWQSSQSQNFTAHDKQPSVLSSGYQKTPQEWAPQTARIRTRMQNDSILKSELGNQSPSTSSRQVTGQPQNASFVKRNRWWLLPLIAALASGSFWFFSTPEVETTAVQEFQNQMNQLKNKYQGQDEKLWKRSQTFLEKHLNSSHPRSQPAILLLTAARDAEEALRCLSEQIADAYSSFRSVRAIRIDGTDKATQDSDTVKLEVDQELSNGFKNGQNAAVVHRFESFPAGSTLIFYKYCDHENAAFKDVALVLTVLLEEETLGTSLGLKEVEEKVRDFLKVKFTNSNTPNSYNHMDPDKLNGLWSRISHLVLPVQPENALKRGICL
Dickkopf-related protein 1 (Homo sapiens), sequence (O94907 whole entry, looked up): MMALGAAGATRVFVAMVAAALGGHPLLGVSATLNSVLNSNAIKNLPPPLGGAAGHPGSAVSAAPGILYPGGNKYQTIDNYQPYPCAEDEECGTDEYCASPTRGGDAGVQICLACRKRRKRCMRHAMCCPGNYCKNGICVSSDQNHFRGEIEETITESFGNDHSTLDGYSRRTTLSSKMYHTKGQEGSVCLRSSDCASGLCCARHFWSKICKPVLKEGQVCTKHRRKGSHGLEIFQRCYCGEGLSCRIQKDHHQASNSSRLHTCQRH
Left-right determination factor 2 (Homo sapiens), sequence (O00292 whole entry, looked up): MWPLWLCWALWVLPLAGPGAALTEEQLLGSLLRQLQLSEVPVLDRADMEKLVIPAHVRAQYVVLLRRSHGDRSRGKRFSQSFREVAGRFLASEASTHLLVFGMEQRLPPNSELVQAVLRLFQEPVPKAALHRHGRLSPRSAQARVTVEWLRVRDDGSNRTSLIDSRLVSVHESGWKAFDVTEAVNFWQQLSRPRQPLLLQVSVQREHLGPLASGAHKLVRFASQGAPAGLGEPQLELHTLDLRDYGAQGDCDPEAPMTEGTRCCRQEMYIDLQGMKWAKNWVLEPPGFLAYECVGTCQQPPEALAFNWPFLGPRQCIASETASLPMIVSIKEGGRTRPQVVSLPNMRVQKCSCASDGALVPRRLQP
Epidermal growth factor receptor (Homo sapiens), sequence (P00533 whole entry, looked up): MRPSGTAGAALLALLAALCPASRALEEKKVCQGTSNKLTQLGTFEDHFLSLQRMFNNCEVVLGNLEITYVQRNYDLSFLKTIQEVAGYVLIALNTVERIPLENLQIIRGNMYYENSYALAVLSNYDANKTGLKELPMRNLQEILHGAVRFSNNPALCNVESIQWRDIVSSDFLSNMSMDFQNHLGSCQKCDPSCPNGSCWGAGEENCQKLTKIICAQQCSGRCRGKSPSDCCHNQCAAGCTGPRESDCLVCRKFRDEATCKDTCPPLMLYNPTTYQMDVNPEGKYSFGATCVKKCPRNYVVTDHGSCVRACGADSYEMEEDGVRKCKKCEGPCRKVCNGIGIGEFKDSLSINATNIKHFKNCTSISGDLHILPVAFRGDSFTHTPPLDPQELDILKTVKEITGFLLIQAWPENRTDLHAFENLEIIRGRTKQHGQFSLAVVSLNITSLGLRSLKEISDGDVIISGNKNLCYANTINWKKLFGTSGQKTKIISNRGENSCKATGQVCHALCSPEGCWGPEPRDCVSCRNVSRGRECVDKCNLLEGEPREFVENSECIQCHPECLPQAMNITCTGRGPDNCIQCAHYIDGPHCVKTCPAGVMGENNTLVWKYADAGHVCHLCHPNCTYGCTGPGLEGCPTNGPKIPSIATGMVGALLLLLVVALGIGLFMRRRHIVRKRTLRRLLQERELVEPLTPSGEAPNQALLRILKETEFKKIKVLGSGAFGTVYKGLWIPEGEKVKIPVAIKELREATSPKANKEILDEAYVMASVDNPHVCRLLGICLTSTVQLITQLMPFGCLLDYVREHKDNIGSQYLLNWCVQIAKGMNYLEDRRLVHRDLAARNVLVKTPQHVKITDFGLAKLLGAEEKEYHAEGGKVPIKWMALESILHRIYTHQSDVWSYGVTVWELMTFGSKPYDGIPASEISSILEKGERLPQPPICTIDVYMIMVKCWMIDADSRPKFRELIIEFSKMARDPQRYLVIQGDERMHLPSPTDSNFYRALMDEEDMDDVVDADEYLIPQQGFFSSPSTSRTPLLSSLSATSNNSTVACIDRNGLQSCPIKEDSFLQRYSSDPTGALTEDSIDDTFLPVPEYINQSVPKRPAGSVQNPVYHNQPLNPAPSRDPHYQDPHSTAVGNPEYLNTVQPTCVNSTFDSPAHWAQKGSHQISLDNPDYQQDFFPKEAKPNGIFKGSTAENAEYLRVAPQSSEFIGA

| SMILES | composite z-score [1] | composite z-score [2] | composite z-score [3] | z-score [4] | composite z-score [5] | composite z-score [6] | composite z-score [7] | composite z-score [8] | composite z-score [9] | composite z-score [10] | composite z-score [11] | z-score [12] | composite z-score [13] | composite z-score [14] | composite z-score [15] | composite z-score [16] | composite z-score [17] | composite z-score [18] | composite z-score [19] | composite z-score [20] |
| --- | --- | --- | --- | --- | --- | --- | --- | --- | --- | --- | --- | --- | --- | --- | --- | --- | --- | --- | --- | --- |
| C=CC[C@@]1(C(=O)N2CCCCC2)N=C(c2ccc(OCCCO)cc2)O[C@@H]1c1ccccc1N=[N+]=[N-] | 0.763 | 1.19 | 1.07 | -0.212 (inactive) | 0.925 | 0.742 | 0.249 | 0.657 | -0.0197 | 1.03 | 1.46 | -1.62 | 0.227 | 1.27 | 0.613 | 0.0472 | 0.214 | 1.54 | 1.05 | 2.11 |
| CCCC=C(CCC)[C@@H](NC(=O)OCC(C)C)c1ccccc1 | 0.32 | 0.907 | 1.34 | -1.82 (inactive) | 0.497 | 0.659 | 0.111 | 0.663 | -0.0115 | 0.622 | 0.861 | -1.18 | -0.0453 | 1.65 | 0.438 | 0.806 | 0.717 | 1.99 | 0.226 | 0.703 |
| O=C(NCCN1CCOCC1)[C@@H]1c2ccccc2C(=O)N(Cc2cc(C(F)(F)F)cc(C(F)(F)F)c2)[C@H]1c1ccc(CO)cc1 | 1.51 | 0.254 | 0.851 | 0.91 (inactive) | -1.17 | -0.332 | -1.35 | -1.55 | -1.23 | -1.54 | 1.35 | -1.16 | -0.775 | -0.253 | -0.198 | -0.0161 | 0.123 | 0.0763 | -0.729 | 2.1 |
| Cc1c(NC(=O)/C(C#N)=C/c2cccc([N+](=O)[O-])c2)c(=O)n(-c2ccccc2)n1C | 0.141 | -0.123 | -0.413 | -0.911 (inactive) | 0.455 | 0.797 | 0.53 | 0.53 | 0.561 | 0.107 | 0.785 | -1.44 | 0.285 | 0.619 | -0.249 | -0.0819 | -0.0793 | -0.346 | 0.38 | 0.0071 |
| C=CC[C@]1(C(N)=O)COC(c2ccc(OCCCO)cc2)=N1 | -0.171 | -0.145 | 0.381 | -0.359 (inactive) | 0.577 | -0.557 | 0.0704 | -0.235 | -0.314 | 0.927 | -0.287 | -0.243 | 0.237 | -0.257 | -0.296 | -0.0899 | -0.0793 | 0.0519 | 0.837 | 1.37 |
| COc1cc2c(cc1O)C(c1cccs1)N(Cc1cccc(OC(F)(F)F)c1)CC2 (stereo not given) | 1.77 | -0.293 | 0.154 | 0.965 (inactive) | -0.153 | -0.0228 | -0.0017 | 0.105 | -0.183 | 1.41 | 1.14 | -1.75 | 0.0446 | 0.0759 | -0.194 | -0.0545 | -0.0709 | 0.0953 | 0.0117 | 0.422 |
| COCC(=C=CC[C@H](O)c1cccc(OCCO)c1)C[C@H](O)c1cc(Cl)cc(Cl)c1O | 0.516 | -0.0921 | -0.174 | 0.102 (inactive) | 1.55 | 1.17 | 0.331 | 0.785 | 0.551 | 0.712 | 1.37 | -0.566 | 0.578 | -0.0781 | -0.821 | -0.0478 | 0.0639 | -0.328 | 1.12 | 0.0872 |
| O=C1C2C=CC(C(O)c3ccc4c(c3)OCO4)N(Nc3ccc([N+](=O)[O-])cc3)C2C(=O)N1c1ccccc1 (stereo not given) | 1.73 | -0.0669 | -0.162 | -0.0322 (inactive) | 0.67 | 0.675 | 0.342 | 0.381 | 0.207 | 0.278 | 1.12 | -0.133 | 0.219 | -0.182 | -0.429 | -0.0445 | -0.0968 | -0.418 | -0.181 | 0.177 |
| COC(=O)C(CC#Cc1ccc2c(c1)[C@]1(C(=O)N2)[C@H](c2ccccc2OCCO)N2[C@H](c3ccccc3)[C@H](c3ccccc3)OC(=O)[C@H]2[C@@H]1C(=O)O)C(=O)OC | 1.49 | 0.666 | 0.0004 | -0.597 (inactive) | 0.738 | 0.93 | 0.28 | 0.356 | 0.278 | 1.04 | 1.43 | -0.567 | 0.17 | 1.61 | 0.701 | 0.0597 | 0.218 | 0.0258 | 0.967 | 1.94 |
| COC(=O)[C@]1(Cc2ccccc2)N=C(c2ccc(OCCCO)cc2)O[C@@H]1c1ccccc1N=[N+]=[N-] | 1.54 | 0.124 | 0.527 | -1.56 (inactive) | 0.79 | 0.519 | -0.0527 | 0.257 | -0.0949 | 0.796 | 1.33 | -3.25 | 0.123 | 0.39 | 0.245 | -0.0236 | -0.0709 | -0.595 | -0.279 | 0.0359 |
